Results taken from PubChem BioAssay AID1851 (National Center for Advancing Translational Sciences (NCATS), 2009).
Several values for one entry are separate records, joined by “and”; a condition that tells them apart may be missing. Equal values may be shown once. Screen size: about 16,000 compounds; about 5,700 (36%) were called active. Another 24% or so got no clear call; they are omitted. Calls come from the whole dose curve; as a rule, active = well fitted curve in the direction sought with a large enough effect; inconclusive = small, poorly fitted or top-dose-only effect, or effect the other way; inactive = no such curve, though single readings can be large or run the other way. This is one part of the list.

target: Cytochrome P450 1A2 (Homo sapiens) (UniProt P05177); experiment: Cytochrome panel assay with activity outcomes; settings: recombinant CYP, pro-luciferin dealkylation, luminescence, p450-cyp1a2; series mostly up to 57.1 µM; activity, negative = inhibition: at the top concentration
% is set by controls: 0 for no effect and ±100 for the full control effect.

Sequence of Cytochrome P450 1A2 (Homo sapiens) (P05177 whole entry, looked up): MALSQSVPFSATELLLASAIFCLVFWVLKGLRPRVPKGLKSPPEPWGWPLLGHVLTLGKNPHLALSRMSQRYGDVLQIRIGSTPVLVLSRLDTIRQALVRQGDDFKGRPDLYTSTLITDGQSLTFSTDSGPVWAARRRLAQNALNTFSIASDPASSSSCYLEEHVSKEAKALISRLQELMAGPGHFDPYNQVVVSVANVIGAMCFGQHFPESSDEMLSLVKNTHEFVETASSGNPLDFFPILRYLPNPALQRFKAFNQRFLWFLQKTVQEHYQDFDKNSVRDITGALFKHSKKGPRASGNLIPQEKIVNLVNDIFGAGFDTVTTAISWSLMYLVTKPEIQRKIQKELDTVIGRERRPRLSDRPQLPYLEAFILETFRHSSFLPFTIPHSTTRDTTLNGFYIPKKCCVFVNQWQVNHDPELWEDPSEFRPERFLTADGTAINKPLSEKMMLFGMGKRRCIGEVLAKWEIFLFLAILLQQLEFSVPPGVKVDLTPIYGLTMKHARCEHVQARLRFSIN

activity, negative = inhibition, inactive:
COc1ccc(O[C@H]2C=C[C@@H](c3ccccc3)O[C@H]2COC(=O)CC/C(C)=N\O[C@@H](C)c2cn([C@H](CO)Cc3ccccc3)nn2)cc1 -0.286% [at 11.4 µM] and -5.55% [at 11.4 µM]
Cc1ccc(C(=O)NNC(=O)CSc2nnc3c(n2)[nH]c2ccc(F)cc23)cc1 -20.5%
COc1cc(/C=C2/C(=N)N3OC(C)=CC3=NC2=O)ccc1OCCOc1ccc(C)cc1 -8.75%
C=N[C@H](C(=O)N[C@@H]1C(=O)N2[C@@H]1SC(C)(C)[C@@H]2C(=O)O)c1ccccc1 -11.1% [at 25.6 µM]
COc1ccc2oc(=O)c(C(=O)Oc3ccc(NC(C)=O)cc3)cc2c1 -26.3%
Cc1nn(S(=O)(=O)c2cccs2)c(C)c1Sc1ccc([N+](=O)[O-])cc1 -14.2%
CCCC1(C(=O)OC)C=C2C(=C(C)C(=O)C2C)CN1 (stereo unspecified) -20.6%
C=CC(=O)NC(C)(C)Cc1ccccc1 -14.6%
O=C(CN1C(=O)c2ccccc2C1=O)NCC(=O)OCC(=O)c1ccc(Br)cc1 -21.1%
CCCCN(C(=S)Nc1ccccc1)C1CCS(=O)(=O)C1 (stereo unspecified) -16.7%
CCCS(=O)(=O)N1CCCC(C(=O)NCCCN2CCN(c3ccccc3F)CC2)C1 (stereo unspecified) 18.4%
CC(C)SC(=N)N -17.7%
COCCn1nc2cc(C(=O)NCC34CC5CC(CC(C5)C3)C4)ccc2c1OC -21.7%
CC(C)C(=O)NCCCc1ccccc1 -15.1%
CS(=O)(=O)N(CC(=O)O)Cc1ccccc1 4.38% [at 11.4 µM]
CC(=O)OC[C@@H]1O[C@@H](O/N=C2/C[C@@H](O)[C@@H](O)[C@@H]3[C@@H]4C(=O)N(Cc5ccccc5)C(=O)[C@H]4CC[C@H]23)[C@H](OC(C)=O)[C@H](OC(C)=O)[C@@H]1OC(C)=O -1.74% [at 11.4 µM]
Cc1cccc(NS(=O)(=O)c2c(C)n[nH]c2C)c1 -19.9%
N[C@@H](Cc1cc(CP(=O)(O)O)cc(-c2ccccc2Cl)c1)C(=O)O 1.78%
Cc1ccc(Cl)c(Nc2ccccc2C(=O)O)c1Cl -11.5%
Nc1ccc(S(=O)(=O)Nc2ncccn2)cc1 -0.15% [at 25.6 µM]
CC(C)Oc1ccc(N2CC(C(=O)OCC(=O)NCc3ccccc3)CC2=O)cc1 (stereo unspecified) -6.35%
CCCCN(Cc1ccccc1)C(=O)c1cnc2n(c1=O)CCS2 -4.2%
CC(=O)N1CCC2(CCCN(Cc3ccccc3)C2)CC1 9.1%
COc1ccc(O[C@H]2C=C[C@@H](c3ccccc3)O[C@H]2CO/N=C(/C)CCC(=O)OC[C@@H]2O[C@H](c3ccccc3)C=C[C@@H]2Oc2ccc(OC)cc2)cc1 -1.91% [at 11.4 µM]
C[C@@H](CCCCC(=O)Nc1ccc(C(F)(F)F)cc1)NCCc1cnc[nH]1 -20.5%
C=CCn1c(SCC(=O)NC2CCCCC2)nnc1C1CCCCC1 1.5%
O=S(=O)(c1ccccc1)N1CCC2(CCCN(Cc3nccs3)C2)CC1 13.2%
CCn1c(=O)cc(SCC(=O)N2CCN(C(=O)c3ccco3)CC2)c2ccccc21 -16.5%
Cc1noc(C)c1-c1cncnc1N1CCN(C)CC1 -14.7%
Cc1ccc(S(=O)(=O)N[C@@H]2COC(=O)C/C=C\[C@H](C)COC(=O)N[C@@H](C)C(=O)C/C=C\[C@H]2C)cc1 -0.145% [at 11.4 µM]
COc1cc(/C=C(/NC(=O)c2ccccc2Cl)C(=O)O)cc(OC)c1OC -2.92%
CCN1C(=O)[C@H]2[C@H]3[C@H](O)[C@H](O)C/C(=N/OC[C@@H](O)[C@H]4O[C@H]5OC(C)(C)O[C@H]5[C@@H]4O)[C@@H]3CC[C@@H]2C1=O -1.85% [at 11.4 µM]
O=C1CCCC=C1[C@H](CCc1ccccc1)OC(=O)c1ccc(Br)cc1 -1.62% [at 11.4 µM]
Cc1ccccc1NC(=O)CSc1nnc(-c2ccccc2)n1-c1ccccc1 -28.6%
Cc1ccc(Sc2cc(Cl)nc(N)n2)cc1 -23.8%
CCn1ccc(C(=O)NC2C(=O)N3C(C(=O)O)=C(C)CSC23)n1 (stereo unspecified) 10%
O=C(Nc1ccc(-n2nncc2-c2ccco2)cc1)c1ccc(F)cc1 -24.2%
CN(C)c1ccc(/C=C2/C(=O)N(c3ccc([N+](=O)[O-])cc3)N=C2N2CCOCC2)cc1 -19%
COc1ccc(O[C@H]2C=C[C@@H](c3ccccc3)O[C@H]2COC(=O)CC/C(C)=N/OCC[C@@H]2C=C[C@H](OC(C)=O)[C@H](COC(C)=O)O2)cc1 -2.16% [at 11.4 µM]
O=C1C2CCCN2c2ccc(S(=O)(=O)N3CCOCC3)cc2N1Cc1cccc(C(F)(F)F)c1 (stereo unspecified) -11.7%
NC(=O)CN1CCOCCOCCOCCOCCOCC1 -6.19%
O=C(O)/C=C(/C(=O)O)[C@]12CCN3CC4=CCO[C@@H]5CC(=O)N[C@@H]1[C@H]5[C@H]4C[C@H]32 -15% [at 2.29 µM]
Cn1cccc1C(=O)N1CCC[C@@]2(CCN(Cc3cc(C(F)(F)F)cc(C(F)(F)F)c3)C2)C1 -13.9%
CC(C)CN1CCC2(CC1)CCN(C(=O)c1cccc(F)c1)CC2 0.754%
CC1(C)S[C@@H]2[C@H](NC(=O)[C@@H](N)c3ccccc3)C(=O)N2[C@H]1C(=O)O[C@H]1OC(=O)c2ccccc21 -13% [at 25.6 µM]
C/C(CCN1CCCCc2nc(C)c(C)cc21)=N\O[C@@H](C)CN1CCCc2nc(C)c(C)cc21 -40.3% [at 11.4 µM]
C/C(CCN1CCc2nc(-c3ccccc3)c(-c3ccccc3)cc2C1)=N\O[C@@H](C)c1cn([C@@H]2COC[C@@H]2O)nn1 -3.92% [at 11.4 µM]
c1cnc2ccc(C(c3nnnn3C3CCCC3)N3CCN4CCCC4C3)cc2c1 (stereo unspecified) -6%
CCCc1nn2c(=O)c(C(c3ccc(C)cc3)c3c(O)nc4sc(CCC)nn4c3=O)c(O)nc2s1 -1.06%
C[C@@H](C(=O)O)[C@H]1C[C@]1(C)[C@H](NC(=O)OCc1ccccc1)c1ccccc1 -16%

AC50, active:
CCOC(=O)CN1C(=O)Nc2ccc(Br)cc2C1c1ccccc1 (stereo unspecified) 3.16 µM
Cc1ccc(NCCC(=O)c2ccc(Cl)c(Cl)c2)cc1 1.26 µM
Cc1ccc(OCCOCCn2ccnc2)c(Br)c1 0.282 µM
CNc1ncnc2ccc(-c3cccc(OC)c3)cc12 0.501 µM
Cc1cc(=O)c2c(O)c(O)ccc2o1 12.6 µM
Oc1ccccc1C1Nc2cccc3cccc(c23)N1 1 µM
Cn1cnnc1SCC(=O)n1c2ccccc2c2ccccc21 0.0501 µM
COc1ccc(O)c(/C=N/NC(=O)c2ccc(OCc3cccc(Br)c3)cc2)c1 11.2 µM
O/N=C/c1cc(Cl)ccc1OCc1cccc2ccccc12 0.112 µM
CSc1nc(C)c2c(n1)N(c1ccc(C(F)(F)F)cc1)CC2 0.316 µM
CN(C)Cc1ccccc1-c1nccc(N(C)C)n1 12.6 µM
Clc1ccc(CN2CCCN(Cc3ccc(Cl)cc3)C2c2cc3ccccc3c3ccccc23)cc1 0.794 µM
CC(C)Sc1cc(N2CCCC2)nc(-c2ccc(F)cc2)n1 0.631 µM
COc1cc(C(=O)NCc2cccc3ccccc23)cc(Cl)c1OC 10 µM
COc1ncc2nc(-c3ccc(F)cc3)c(=O)n(Cc3ccc(F)cc3)c2n1 1.58 µM
CCOC(=O)c1cc2c(C)n(-c3ccc(C)cc3)c(C)c2ccc1=O 12.6 µM
c1ccc(CNc2ncnc3ccc(-c4ccc5c(c4)OCO5)cc23)cc1 0.2 µM
Clc1ccc(CCNc2nc3ccccc3s2)cc1 11.2 µM
Cc1nn2c([nH]c(=O)c3ccccc32)c1C=O 2.51 µM
CCOC(=O)C1=C2SCC(=O)N2C(N)=C(C#N)C1 1.26 µM
CCc1nc2c(c(SC)nn2-c2ccccc2)c(N)c1C(=O)OC 0.631 µM
COc1cccc(Nc2ncc3nc(C)c(=O)n(CCc4ccccc4)c3n2)c1 5.01 µM
O=C(Oc1ccccc1)N1CCC2(CCCN(c3ncccn3)C2)CC1 10 µM
COc1ccccc1N1CCN(CCCCNC(=O)c2ccc(-c3ccc(C(C)=O)cc3)cc2)CC1 25.1 µM
CCOCC(=O)Nc1cc(C(=O)Nc2ccccc2)ccc1Cl 2.51 µM
COc1ccccc1CNc1nc(-c2cccc(C#N)c2)nc2ccccc12 1.26 µM
CCc1c2c(nc3cccc(SC)c13)COC2 2.51 µM
Cc1cccc(NC(=O)CSc2nc3nc(C)cc(C)c3c(=O)[nH]2)c1 2 µM
N#Cc1cccc(-c2cncnc2-n2ccnc2)c1 15.8 µM
c1nc(N2CCNCC2)c2cc(-c3ccc4c(c3)OCO4)ccc2n1 2 µM
CCCCN(CC)C(=O)Cc1ccccc1OC 14.1 µM
Fc1ccc(-c2cn3cc(C(F)(F)F)cc(Cl)c3n2)cc1 0.891 µM
N#Cc1cccc(-c2nc3cnc(Oc4cccc(Cl)c4)nc3n(C3CC3)c2=O)c1 2.51 µM
Cc1cccc(NC(=S)Nc2ccc(Br)cc2)c1 3.55 µM
CCOC(=O)CN(c1ccccn1)S(=O)(=O)c1ccccc1 14.1 µM
COc1cccc(-c2ccc3ncnc(N(C)C)c3c2)c1 0.794 µM
Cc1cccc(-c2nnc(SCc3ccccc3)o2)c1 14.1 µM
N#Cc1c(-c2cccs2)nc(SCC(=O)c2cccs2)[nH]c1=O 8.91 µM
N#C/C(=C\c1ccc(O)c(O)c1)C(=O)NCCc1ccccc1 10 µM
Cn1c(SCC(=O)c2ccc3c(c2)Cc2ccccc2-3)nnc1-c1ccccc1 6.31 µM
Cc1nc(N2CCOCC2)nc(N2CCN(c3ccccc3)CC2)c1[N+](=O)[O-] 7.08 µM
